High-throughput results: PubChem BioAssay, several laboratories
Only some compounds are listed: those with a hit (about 2.2% of all), similar ones and a draw of the others.
PfM18AAP inh-1: PfM18AAP enzyme inhibition. recombinant PfM18AAP, H-Glu-NHMec fluorogenic cleavage. 290,000 tested, 1.2% active. inhibition, % at 7.35 µM;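 active = inhibition above the campaign mean inhibition over all tested compounds plus 3 SD, cut at about 28% in these data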
PLCg1 inh: PLC-gamma1 (human) inhibition, primary screen | purified PLC-gamma1, fluorogenic substrate, fluorescence | inhibition, % at 12.2 µM | 370,000 tested, 0.84% active; in the data active = inhibition above about 9.5%
NPR1 activator: GC-A (human) enzyme activation | P16066 | HEK293 GC-A cells, cGMP TR-FRET, EC30 ANP; 0% at EC30 ANP, 100% saturating ANP | activation, % at 10 µM | 370,000 tested, 0.14% active; in the data active = activation above about 40%
NPR2 activator: GC-B (human) receptor activation | HEK293-GC-B cells, CNP EC30, cGMP TR-FRET; 0% at EC30 CNP, 100% saturating CNP | AID 1920062 | P20594 | 370,000 tested, 0.11% active | activation, % at 10 µM;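 active = activation at 10 µM reaching about 35% in either raw or pattern-adjusted values, limit read from the data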
Rce1 inh: blocks yeast Ras-converting enzyme; Q03530; yeast membranes, quenched prenylated peptide cleavage fluorescence; calls only; 290,000 tested, 0.27% active; AID 2563;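 active = fall in fluorescence gain of 50% or more versus controls, with final raw signal at or below 3038400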
PLCb3 inh: PLC-beta3 (human) inhibition, primary screen | Purified PLC-beta3, fluorogenic substrate, fluorescence | inhibition, % at 12.2 µM | 370,000 tested, 0.18% active | AID 720704; in the data active = inhibition above about 11%
PfM18AAP inh-2: confirmation of Plasmodium falciparum M18 aspartyl aminopeptidase inhibitors; shares compounds with PfM18AAP inh-1; recombinant PfM18AAP, H-Glu-NHMec fluorogenic cleavage; inhibition, % at 7.35 µM; 2,400 tested, 28% active; AID 2170;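 active = mean inhibition over replicate wells above the hit cutoff set for the earlier primary screen, cut at about 29% in these data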
CTSL1 confirm: counter-screen for PFM18AAP inhibitors: confirmation of human cathepsin L inhibitors; shares compounds with PfM18AAP inh-1; purified cathepsin L1, Z-Leu-Arg-MCA fluorescence; inhibition, % at 5.96 µM; 2,400 tested, under 10 active;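 active = average inhibition across replicates above the hit cutoff set in the earlier primary screen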
Of the large screens only hits and unclear results are named; the others gave an inactive call (follow-up assays come after a bar, where shown).

O=C1c2ccccc2CC1Sc1nnc(-c2ccncc2)o1 (stereo not drawn)	PfM18AAP inh-1 46 | PfM18AAP inh-2 inactive | CTSL1 confirm inactive
CCOC(=O)c1ccc(CC(=O)c2oc3cc(O)ccc3c2C)o1	none
O=C1CCC[C@H]2C[C@H](NCc3ccco3)CC[C@]23CCCN13	none (no result: PfM18AAP inh-1, Rce1 inh)
Cc1ccc(-c2nc(C3CCCN(S(=O)(=O)c4ccc(C)c(C)c4)C3)no2)cc1 (stereo not drawn)	none (no result: PfM18AAP inh-1, Rce1 inh)
Cc1[nH]nc2c1C(c1cc(Br)cs1)C(C#N)=C(N)O2 (stereo not drawn)	PfM18AAP inh-1 71.7 | PfM18AAP inh-2 62.2 | CTSL1 confirm inactive
N#C/C(=C\c1ccccc1)C(=O)Nc1nncs1	PfM18AAP inh-1 35 | PfM18AAP inh-2 37 | CTSL1 confirm inactive
CCCCNC(=O)C[C@H]1C[C@@]2(C(=O)OC)C(=C[C@H](C(C)(C)C)O[C@@H]2C)N(Cc2ccc(Cl)cc2Cl)C1=O	none (no result: PfM18AAP inh-1, Rce1 inh)
O=C(NCc1ccc(C(=O)N2CCOCC2)cc1)c1cccc(Br)c1	none (no result: PfM18AAP inh-1, Rce1 inh)
CCOC(=O)c1c(NC(=O)CSc2ncn[nH]2)sc(C)c1C	PfM18AAP inh-1 48.3 | PfM18AAP inh-2 inactive | CTSL1 confirm inactive
COC(=O)c1cc(-c2cc3ccccc3s2)c(=O)n2c1CCC2	none (no result: PfM18AAP inh-1, Rce1 inh)
CCCC1CCC2(CC1)CCC2OC(=O)Nc1ccccc1C (stereo not drawn)	none (no result: PfM18AAP inh-1, Rce1 inh)
COc1cc(/C=N/N=C2/C(=O)Nc3ccccc32)ccc1O	none
Cc1cccc2sc(NNC(=O)c3cc(=O)c4ccccc4o3)nc12	PfM18AAP inh-1 44 | PfM18AAP inh-2 inactive | CTSL1 confirm inactive
O=C(NCc1cccs1)Nc1cccc(Cl)c1	none
Fc1cccc(NC(=S)NNc2ccccc2)c1	PfM18AAP inh-1 38 | PfM18AAP inh-2 inactive | CTSL1 confirm inactive
N#Cc1ccc(OCC(O)CN2CCN(c3ncc(C(F)(F)F)cc3Cl)CC2)cc1 (stereo not drawn)	none (no result: Rce1 inh)
CC(=O)Oc1ccc(C(=O)OCC(=O)c2c(N)n(C)c(=O)n(C)c2=O)cc1OC(C)=O	PfM18AAP inh-1 43 | PfM18AAP inh-2 inactive | CTSL1 confirm inactive
C/C(=N\Nc1nc2ccccc2c(=O)n1O)c1ccco1	PfM18AAP inh-1 38.3 | PfM18AAP inh-2 inactive | CTSL1 confirm inactive
O=C(COC(=O)C1=COCCO1)Nc1cccc(Oc2ccccc2)c1	none
CC(=O)Oc1ccc2occ(/C=N/c3cc(=O)[nH]c(=S)[nH]3)c(=O)c2c1	PfM18AAP inh-1 34.9 | PfM18AAP inh-2 inactive | CTSL1 confirm inactive
COc1cc(OC)c(C2CC(=O)N3CN(c4ccccc4)CSC3=C2C#N)cc1OC (stereo not drawn)	PfM18AAP inh-1 38.7 | PfM18AAP inh-2 inactive | CTSL1 confirm inactive
Nc1nncn1C(=O)CCCOc1ccc(Cl)cc1Cl	PfM18AAP inh-1 47 | PfM18AAP inh-2 63 | CTSL1 confirm inactive
CCOc1cc(C2Nc3ccccc3NC3=C2C(=O)CC(C)(C)C3)ccc1O (stereo not drawn)	PfM18AAP inh-1 37 | PfM18AAP inh-2 inactive | CTSL1 confirm inactive
COc1ccc(CNS(=O)(=O)/C=C/c2cc(C)ccc2CNC(=O)OC(C)(C)C)cc1	none (no result: PfM18AAP inh-1, Rce1 inh)
Cc1ccc(N2CC(C(=O)OCC(=O)c3ccc([N+](=O)[O-])cc3)CC2=O)cc1 (stereo not drawn)	PfM18AAP inh-1 38 | PfM18AAP inh-2 inactive | CTSL1 confirm inactive
O=C(N[C@H]1C[C@@H]2O[C@@H](CO)CC[C@@H]2O[C@@H]1CCc1ccc(-c2cccnc2)cc1)c1cccc(F)c1	none (no result: PfM18AAP inh-1, Rce1 inh)
CC[C@@]1(c2ccc(C)cc2)C(=O)N(C(=O)OC(C)C)N1C(=O)OC(C)C	none (no result: PfM18AAP inh-1, Rce1 inh)
C=CCn1c2ccccc2c2nnc(SCC(N)=O)nc21	none
O=C(N/N=C/c1cccnc1)c1cccc(S(=O)(=O)Nc2cccc(Cl)c2)c1	none
OC(c1ccccc1)(c1ccccc1)C1CCN(CCCNc2cccc(Br)c2)CC1	none (no result: PfM18AAP inh-1, Rce1 inh)
COc1ccc(OC)c(NC(=O)O[C@@H]2CC[C@@]34CCCN3C(=O)CCC[C@H]4C2)c1	none (no result: PfM18AAP inh-1, Rce1 inh)
COc1ccc(/C=C/C(=O)Nn2cnnc2)cc1	PfM18AAP inh-1 80 | PfM18AAP inh-2 71 | CTSL1 confirm inactive
